Sampled rows, rich in hits. Any-hit rate of the full collection: about 19%.
HepG2 viability: counter-screen for TGF-b inhibitors: cytotoxicity in HepG2 cells. HepG2 CAGA-GFP viability, ATP luminescence, 18 h. Potency, µM (series often up to 46.1 µM), for inactives: top-dose activity change, negative = cytotoxicity, usual class: cytotoxic. actives 0.76% (n = 410,000); also: potency is read from the fitted curve at half-maximal effect
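HepG2 CAGA-GFP cells (1000/well, DMEM with 1% FBS) received compound, then TGF-beta at 500 pg/mL final, and were incubated 18 hours at 37 degrees C. Viability was read by CellTiter-Glo luminescence. Media-only wells were set as complete cell-killing and DMSO as no toxicity.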
ASM inhibitor: blocks human secretory acid sphingomyelinase | P17405 | placental ASM, HMU-PC fluorogenic substrate, 60 min | Potency, µM (highest dose often 57.5 µM), for the others: at the highest dose activity change, negative = inhibition, usual class: inhibitors | actives 0.006% (n = 340,000) | AID 504937; also: potency is read from the fitted curve at half-maximal effect
Target sequence (P17405 47-631 limits assumed): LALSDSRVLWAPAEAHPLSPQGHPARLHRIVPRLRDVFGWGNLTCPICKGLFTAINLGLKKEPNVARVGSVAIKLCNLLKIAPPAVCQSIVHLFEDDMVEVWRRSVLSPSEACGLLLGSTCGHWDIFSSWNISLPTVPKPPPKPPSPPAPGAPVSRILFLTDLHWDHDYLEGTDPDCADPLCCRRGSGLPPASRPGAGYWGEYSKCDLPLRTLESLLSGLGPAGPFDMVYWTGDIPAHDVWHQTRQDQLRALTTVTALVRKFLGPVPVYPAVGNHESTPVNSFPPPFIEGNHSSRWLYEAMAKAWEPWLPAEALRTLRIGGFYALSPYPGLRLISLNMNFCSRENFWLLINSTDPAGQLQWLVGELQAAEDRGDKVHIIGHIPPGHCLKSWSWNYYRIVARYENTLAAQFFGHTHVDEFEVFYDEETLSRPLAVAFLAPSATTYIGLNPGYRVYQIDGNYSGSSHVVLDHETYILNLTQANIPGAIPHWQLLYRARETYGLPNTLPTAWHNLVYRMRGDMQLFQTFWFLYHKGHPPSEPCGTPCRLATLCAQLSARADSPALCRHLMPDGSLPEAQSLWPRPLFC
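Fluorescence read-out (Ex 386 nm, Em 447 nm) after stopping the reaction at pH 10. Enzyme: ASM from human placenta; substrate HMU-PC0, 9 uM final; 60 min, 37 °C. Compound preincubation 10 min, ambient temperature.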
DT40 TDP1 CPT: DT40-hTDP1 cell growth loss with CPT | chicken DT40 Tdp1-/-;hTDP1 cells + 20 nM CPT, ATP luminescence, 48 h | Potency, µM (titrated, usually from 46.2 µM), without a hit: top-dose activity change, negative = growth inhibition, usual class: inhibitors | actives 12% (n = 420,000) | AID 686979; also: potency is read from the fitted curve at half-maximal effect; % is scaled to controls: 0 for no effect and ±100 for the full control effect; nearly all actives have a fitted effect of over 55% in size
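Chicken DT40 Tdp1-/- cells stably complemented with human TDP1 were seeded at 400 cells/well in medium containing 20 nM camptothecin, exposed to pin-transferred compounds, and grown at 37 °C for at least 48 hr. Viability was read as ATP luminescence.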
TGFb SMAD3 inh: blocks TGF-b signaling; HepG2 CAGA-GFP TGF-b/SMAD3 reporter, GFP fluorescence, 18 h; TGF-beta stimulated, 500 pg/mL final; Potency, µM (series often up to 46.1 µM), inactives show at the highest dose activity, negative = inhibition, hits mostly inhibitors; actives 1.2% (n = 410,000); AID 588855; also: potency is read from the fitted curve at half-maximal effect; % is scaled to controls: 0 for no effect and ±100 for the full control effect; nearly all actives have a fitted effect of over 65% in size
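Smad-responsive CAGA-GFP expression was quantified in HEPG2 cells exposed to compounds and 500 pg/mL final TGF-beta for 18 h at 37 degrees C; unstimulated wells defined full inhibition.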
DT40 TDP1 no CPT: qHTS for Inhibitors of human tyrosyl-DNA phosphodiesterase 1 (TDP1): qHTS in cells in absence of CPT | Potency, µM (highest dose often 46.2 µM), for the others: at the highest dose activity change, negative = growth inhibition, usual class: inhibitors | DT40 Tdp1-/- hTDP1 cells, no CPT, ATP luminescence, 48 h | actives 15% (n = 420,000); also: potency is read from the fitted curve at half-maximal effect; % is scaled to controls: 0 for no effect and ±100 for the full control effect; nearly all actives have a fitted effect of over 55% in size
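Camptothecin absent (DMSO only). Human TDP1-complemented DT40 knockout cells, 400 cells/well, 37 °C for minimum 48 hr; ATP measured via CellTiter-Glo, 30 min dark incubation, luminescence.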
IL1B secr inh: inhibitors of inflammasome signaling (IL-1 beta secretion); activity change, % at 57.5 µM; actives 4.7% (n = 360,000); THP-1 LPS/ATP IL-1B secretion, AlphaLISA, 16 h; stronger effect = lower value; in the data active = activity change below about -50%; inconclusive = mostly about -30% to -49%; also: % is scaled to controls: 0 for no effect and ±100 for the full control effect
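Secreted IL-1B measured by AlphaLISA bead assay after 16 h compound exposure of THP-1 cells; compounds (final up to 57.5 uM) added 1 h before LPS (250 ng/mL) and ATP (1.25 mM) stimulation; lower signal means less secretion.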
Numbers without * were called inactive; i = inactive; ? = inconclusive; / = no result shown; [ ] = remark or other dose. Unless noted, calls follow the shape of the dose curve; as a rule, active = well fitted curve in the direction sought with a large enough effect; inconclusive = small, poorly fitted or top-dose-only effect, or another doubt; inactive = no such curve, though single readings can be large; an effect the other way counts as inactive or inconclusive.

SMILES | HepG2 viability | ASM inhibitor | DT40 TDP1 CPT | TGFb SMAD3 inh | DT40 TDP1 no CPT | IL1B secr inh
Cc1sc2ncn(CC(=O)Nc3ccc(F)cc3Cl)c(=O)c2c1S(=O)(=O)N1CCN(c2ncccn2)CC1 | -5% | / | -6% | -22% | -16% | /
NCCCNc1ccc(Br)cn1 | / | / | 2% | / | ? | /
O=C(NC1CC1)c1ccc2c(c1)N(Cc1ccccc1)CCS2 | -9% | 373% | ? | 8% | -21% | -24
COc1ccc(NC(=S)N2CCN(c3ccc([N+](=O)[O-])cc3)CC2)cc1OC | -3% | -8% | 10µM* | 4% | 12µM* | -3
O=C(CN1CCCC1)Nc1ccc(OC(F)(F)F)cc1 | 0% | 1% | 5% | 1% | -27% | 3
O=C(Nc1ccccc1N1CCCCC1)c1ccc(F)cc1 | -13% | -3% | ? | ? | ? | 23
CCN(C(=O)CCNC(=O)Cn1cnc2ccccc2c1=O)c1ccccc1F | 2% | 13% | -2% | -1% | -22% | 23
CC(C)[C@@H](C(=O)NCc1ccco1)N1C(=O)N2CCc3c([nH]c4ccccc34)[C@@]2(C)C1=O | -13% | -3% | ? | 7% | ? | 6
O=C(Cn1ccccc1=O)NCc1ccc(F)cc1 | -6% | 6% | 6% | -18% | 3% | 8
Cc1ccc(S(=O)(=O)N(CC(=O)NCCc2ccc(Cl)cc2)c2ccccc2C)cc1 | -22% | / | 18µM* | ? | 13µM* | /
CCOc1ccc(CCN2C(=O)C(=O)N([C@@H](CC(C)C)CN3CCC[C@H]3CN3C(=O)C(=O)NC[C@@H]3CC(C)C)C[C@@H]2Cc2ccccc2)cc1 | / | / | ? | / | ? | -92*
COc1cccc(NC(=O)C2C3C=CC4(O3)C2C(=O)N(CCCN2CCCCC2)C4C(=O)NC2CCCCC2)c1 (stereo not drawn) | -27% | 0% | 18% | -23% | ? | -4
CN(C)CCCNc1cc(C(C)(C)C)nc2c(-c3ccccc3)cnn12 | -83% | -5% | ? | ? | 16µM* | -98*
O=C(Nc1ccc(S(=O)(=O)N2CCCC2)cc1)c1ccc2c(=O)n3c(nc2c1)CCCCC3 | -6% | 1% | ? | ? | 16µM* | -5
CCOC(=O)C1CCCN1C(=O)C1(NC(C)=O)CCCC1 (stereo not drawn) | -1% | 3% | 2% | 2% | -1% | -4
CN(Cc1ccc(Cl)c(Cl)c1)C(=O)c1cccc(S(=O)(=O)N2CCN(Cc3ccccc3)CC2)c1 | -19% | -30% | 21µM* | ? | 21µM* | ?
CCc1cc2c(C)ccc(C)c2nc1SCC(=O)Nc1c[nH]c(=O)[nH]c1=O | -10% | -3% | ? | 5% | 12µM* | 71
Cc1cccc(-c2noc(CN(C(=O)c3c(-c4ccccc4Cl)noc3C)C(C)C)n2)c1 | 3% | -14% | 21µM* | -31% | 18µM* | -14
Cc1ccc(C(=O)NCCC2=CCCCC2)cc1S(=O)(=O)N1CCOCC1 | -19% | -1% | ? | -13% | ? | 2
Cc1cccc(C)c1OCC(=O)OC/C(O)=C(\C#N)c1nc2ccccc2[nH]1 | -48% | 10% | ? | 15% | 21µM* | -28
CC1CC(C)CN(C(=O)c2cccc(N3C(=O)c4ccccc4C3=O)c2)C1 (stereo not drawn) | 0% | 0% | -9% | 9% | -21% | -2
Nc1nonc1C(=O)NCCNCc1c(OCc2ccccc2F)ccc2ccccc12 | -96% | -2% | 11µM* | ? | 11µM* | -81*
O=C(O)/C=C/C(=O)c1ccc2c(c1)CCc1ccccc1-2 | 11µM* | 19% | 4.1µM* | ? | 3.7µM* | -104*
Cc1ccccc1NC(=O)COc1coc(CN2CCCc3ccccc32)cc1=O | -24% | -1% | 21µM* | 0% | 15µM* | -4
COc1ccc(OC)c(CCNC(=O)c2ccc3c(c2)N(Cc2ccccc2)CCS3)c1 | -4% | 276% | 23µM* | 8% | 16µM* | 2
SMILES | HepG2 viability | ASM inhibitor | DT40 TDP1 CPT | TGFb SMAD3 inh | DT40 TDP1 no CPT | IL1B secr inh
C/C(=N\OCC(=O)Nc1ccccc1C(C)(C)C)c1ccc2c(c1)OCCO2 | -7% | -1% | ? | -2% | ? | ?
O=C(NC(=S)Nc1ccccc1N1CCCC1)c1ccc(-c2cccc([N+](=O)[O-])c2)o1 | -13% | -2% | ? | -5% | ? | ?
COCCN(C(=O)C(C)C)c1nnc(-c2cccc(C)c2)s1 | -23% | -3% | -6% | 10% | -21% | -53*
O=[N+]([O-])c1ccc(NN=Cc2cc(Br)ccc2O)nc1 | -52% | -3% | 2.6µM* | ? | 1.3µM* | 105
Cc1cccc(NC(=O)c2cc(-c3ccco3)nc3ccccc23)n1 | 13% | 157% | 21µM* | 14% | 18µM* | 5
CN(Cc1ccccc1)C(=O)C1CCN(Cc2cc3ccccc3n2Cc2ccccc2)CC1 | -33% | / | ? | ? | ? | /
Nc1c2c(nc3sc4c(c13)CCCC4)CCCCCC2 | 0% | 3% | ? | 11% | 13µM* | 32
CCC(=O)N1c2ccccc2CC1C(=O)NCc1ccc(N(C)C)cc1 (stereo not drawn) | 0% | / | -8% | -5% | -20% | /
COc1ccccc1CNC(=O)CC(c1ccc(C)cc1)N1Cc2ccccc2C1=O (stereo not drawn) | 3% | / | ? | 39% | ? | /
Cc1ccccc1N1CCN(C(=S)c2ccc(-c3cccc([N+](=O)[O-])c3)o2)CC1 | -2% | -13% | ? | -14% | -27% | 37
O=C(NCCc1ccccc1)C1CCC(=O)N1C1CCCC1 (stereo not drawn) | -15% | -1% | 8% | -29% | 2% | -12
CN(CC(=O)Nc1ccc(S(=O)(=O)N2CCCC2)cc1)Cc1ccc(Cl)cc1 | -35% | -1% | 16µM* | ? | ? | 0
CC(C)NC(=O)Nc1ccc2c(c1)N(C)C(=O)c1ccccc1S2 | -32% | / | ? | -1% | -29% | /
COc1ccc2[nH]c3c(Cl)ncnc3c2c1 | -17% | 34% | 7% | -1% | ? | ?
CCOc1ccc(CNC(=O)C(C)n2nc(C)c3c(C)n(-c4ccccc4)nc3c2=O)cc1 (stereo not drawn) | 8% | 0% | 3% | 18% | -10% | 14
CC1(C)CC(=O)C2=C(C1)Oc1nc3ccccc3cc1C2C(C#N)C#N (stereo not drawn) | -17% | 4% | 2.9µM* | 11µM* | 4.1µM* | -93*
